Assay results: PubChem BioAssay (Tox21)
Several values for one entry are separate records, joined by “and”; a condition that tells them apart may be missing. Identical values can stand only once. Results filed as inconclusive are left out. The source holds several records for some structures; these can differ, active in one and inactive in another. Activity calls are given as the source filed them. Calls follow the shape of the full dose curve.

Assay: qHTS assay to identify small molecule agonists of the hypoxia (HIF-1) signaling pathway - cell viability counter screen (AID 1224844); also: nearly all actives have a fitted effect of over 50% in size
Conditions: HRE-bla ME-180 viability, CellTiter-Glo luminescence, 17 h; series mostly up to 76.8 µM; activity change, negative = cytotoxicity: at the top concentration
From the text: National Center for Advancing Translational Sciences [NCATS]
NIH Chemical Genomics Center [NCGC]
U.S. Environmental Protection Agency [EPA]
National Institutes of Environmental Health Sciences [NIEHS]
National Toxicology Program [NTP]
U.S. Food and Drug Administration [FDA]
Hypoxia-inducible factor-1 (HIF-1) is the major hypoxia-regulated transcription factor that controls cellular responses to low oxygen concentration. HIF-1 is composed of two subunits: hypoxia responsive HIF-1-alpha and constitutively expressed HIF-1-beta, which is also known as aryl hydrocarbon receptor nuclear translocator. During hypoxic conditions, HIF-1-alpha heterodimerizes with HIF-1-beta and translocates into the nucleus where the HIF-1 complex binds to the hypoxia-response element (HRE) and activates expression of target genes such as VEGF (vascular endothelial growth factor). The HIF-1 pathway is essential to normal growth and development, and is involved in the pathophysiology of cancer, inflammation, and ischemia.
Using a beta-lactamase reporter-gene under control of the hypoxia response element, a cell-based assay [CellSensor(TM) HRE-bla ME-180 from Life Technologies, Carlsbad, CA] was used to measure hypoxia-induced signaling. Tox21 10K library compounds were measured for their ability to induce the reporter gene activity. The cytotoxicity of the Tox21 compound library against HRE-bla ME-180 cell line was tested in parallel by measuring cell viability using CellTiter-Glo assay (Promega, Madison, WI) in the same assay wells.
Tox21 Assay Protocol Summary:
HRE-bla ME-180 cells were dispensed at 2,000 cells per well in 6 uL of assay medium containing 0.5% dialyzed FBS into black wall/clear-bottom 1536-well plates using a Multidrop Combi (Thermo Scientific, Waltham, MA) dispenser. After the assay plates were incubated at 37C and 5% CO2 for 5 hrs, 23 nL of compounds dissolved in DMSO, positive controls or DMSO only was transferred to each well of the assay plate using a Pintool station (Kalypsys, San Diego, CA). The assay plates were incubated at 37C and 5% CO2 for 17 hrs. One uL of LiveBLAzerTM B/G FRET substrate (CCF4-AM) (Life Technologies) was added to each well using a Flying Reagent Dispenser (FRD, Aurora Discovery, San Diego, CA). After 2 hr incubation at room temperature, fluorescence intensity (405 nm excitation, 460 nm and 530 nm emissions) was measured using an Envision plate reader (PerkinElmer, Shelton, CT). For cytotoxicity, 4 ul/well of CellTiter-Glo reagent was added into the assay plates using an FRD. After 30 min incubation at room temperature, the luminescence intensity was measured using a ViewLux plate reader (PerkinElmer).
% is scaled to controls: 0 for no effect and ±100 for the full control effect; potency is read from the fitted curve at half-maximal effect.

Compound	activity change, negative = cytotoxicity	Potency
CCCCCCCC	6.8% (inactive)	
O=C1c2ccccc2C(=O)N1SC1CCCCC1		54.9 µM (active)
OC[C@H]1O[C@H](O[C@H]2O[C@H](CO)[C@@H](O)[C@H](O)[C@H]2O)[C@H](O)[C@@H](O)[C@@H]1O	9.98% (inactive)	
O=S(=O)(O)c1ccccc1/C=C/c1ccc(-c2ccc(/C=C/c3ccccc3S(=O)(=O)O)cc2)cc1	1.82% (inactive)	
CCCCCCCCCCCC(=O)OCC(C)OC(=O)CCCCC(=O)O (stereo not given)	2.05% [at 35.3 µM] (inactive)	
O=C(O)Cc1ccccc1Nc1c(Cl)cccc1Cl		inactive
COc1cccc2c1C(=O)c1c(O)c3c(c(O)c1C2=O)C[C@@](O)(C(C)=O)C[C@@H]3O[C@H]1C[C@H](N)[C@H](O)[C@H](C)O1		553 nM (active) and inactive
O=C1NC(=O)[C@@H]2CC=CC[C@H]12		19.5 µM (active)
CC(C(=O)O)c1ccc2c(c1)[nH]c1ccc(Cl)cc12 (stereo not given)	-1.81% [at 35.3 µM] (inactive)	
OC1CCCc2ccccc21 (stereo not given)	-10.8% (inactive)	
CN(C)C(=O)COC(=O)Cc1ccc(OC(=O)c2ccc(N=C(N)N)cc2)cc1	1.06% [at 35.3 µM] (inactive)	
C=C(C)c1cccc(C(=C)C)c1	7.61% (inactive)	
Cc1ccc(C(=O)O)cc1	1.81% (inactive)	
C=C(CC)C(=O)c1ccc(OCC(=O)O)c(Cl)c1Cl		19.4 µM (active) and 21.3 µM (active)
CCOC(=O)NNc1ccc(N(CC)CC(C)O)nn1 (stereo not given)	5.59% [at 35.3 µM] (inactive)	
CC(=O)CC(=O)Nc1ccc(S(=O)(=O)O)cc1	-6.5% (inactive)	
CCc1oc2ccccc2c1C(=O)c1cc(I)c(O)c(I)c1	-37.7% [at 35.3 µM] (inactive)	
Cc1cc(-c2ccc(N=Nc3cc(S(=O)(=O)O)c4ccccc4c3N)c(C)c2)ccc1N=Nc1cc(S(=O)(=O)O)c2ccccc2c1N	3.92% (inactive)	
O=C(/C=C/c1ccccc1)OC/C=C/c1ccccc1	2.92% (inactive)	
C[C@H]1NCc2cc(-c3ccc4c(=O)c(C(=O)O)cn(C5CC5)c4c3OC(F)F)ccc21	6.72% [at 15.8 µM] (inactive)	

Compound	activity change, negative = cytotoxicity	Potency
CCCCCCCCCCOC(=O)c1ccccc1C(=O)OCCCCCCCC	-0.905% (inactive)	
CCCCCCCC/C=C\CCCCCCCCN	-1.58% [at 35.3 µM] (inactive)	
O=C(O)c1cc(O)c2ccccc2c1O		11 µM (active)
Clc1nnc(Cl)c2ccccc12	-5.9% (inactive)	
COc1cc(S(=O)(=O)O)c(C)cc1N=Nc1c(O)ccc2cc(S(=O)(=O)O)ccc12	-10.7% (inactive)	
C=CC(=O)OCCOC(=O)C=C		24.5 µM (active)
Nc1ccc(Oc2ccc(Cl)cc2)cc1	-0.601% (inactive)	
CCCC(=O)OCCc1ccccc1	4.73% (inactive)	
CCC(C)[O-].CCC(C)[O-].CCOC(=O)/C=C(/C)[O-].[Al+3]	-1.88% (inactive)	
C=Cc1cccc(C)c1		inactive
c1ccc(C(O[C@@H]2CCCN(CCc3ccc4c(c3)OCO4)C2)c2ccccc2)cc1	-16.9% (inactive)	
CC(C)=CCNc1ncnc2c1ncn2[C@@H]1O[C@H](CO)[C@@H](O)[C@H]1O		8.49 µM (active)
Cc1nc2n(c(=O)c1CCN1CCC(c3noc4cc(F)ccc34)CC1)CCCC2	0.898% [at 35.3 µM] (inactive)	
O=[N+]([O-])c1ccc(O)cc1C(F)(F)F	-3.41% (inactive)	
Cc1c(N)cccc1C(F)(F)F	-1.07% [at 35.3 µM] (inactive)	
CCOC(=O)c1ccc(C2CCC(NC[C@H](O)COc3ccc(O)c(NS(C)(=O)=O)c3)CC2)cc1 (stereo not given in full)	-18.8% (inactive)	
CC(C)Cn1cnc2c(N)nc3ccccc3c21	18.6% [at 15.8 µM] (inactive)	
CCC(COC(=O)CCS)(COC(=O)CCS)COC(=O)CCS	-16.5% (inactive)	
CCCCC(CC)COC(=O)CCCCC(=O)OCc1ccccc1 (stereo not given)	-29% (inactive)	
COc1ccc2c(c1)c(CC(=O)OC/C=C(\C)CC/C=C(\C)CCC=C(C)C)c(C)n2C(=O)c1ccc(Cl)cc1	-4.52% [at 35.3 µM] (inactive)	
